In PubChem BioAssay AID651593 (National Center for Advancing Translational Sciences (NCATS), 2012) one finds Potency data, which are given here for 104 compounds.

The structures appear in SMILES notation. The campaign covered roughly 1,100 compounds. About 860 (78%) were called active. Another 19% or so got no clear call; they are omitted. The call rests on the fitted dose curve; in most records, active means well fitted activation curve with a large enough effect; inconclusive means small, poorly fitted or top-dose-only effect; inactive means flat fitted curve, though single readings scatter. So high a share suggests a set chosen from earlier hits. The list shows a part of the results.
Potency means the concentration at half of the fitted maximal effect.

The experiment in a line: qHTS of Nrf2 Activators: Hit Validation in Primary Assay. Further: nearly all actives have a fitted effect of over 70% in size. To be noted: Nrf2/ARE reporter cell assay; Potency: activation; series mostly up to 46.1 µM. The essentials: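 AREc32 cells stably carrying an ARE-driven firefly luciferase, plated overnight, then exposed 24 h at 37 °C to compounds at several concentrations. ARE activation read as luminescence with Steady-Glo after 30 min at room temperature.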
(qHTS replaces the single test concentration by a dilution series.)
With `COc1ccc(OC)c(NC(=O)C(C#N)=Cc2ccco2)c1`, the Potency was 6.51 µM (active).

For the compound `O=C(COC(=O)c1cc2ccccc2cc1O)Nc1ccccc1F`, the Potency was 20.6 µM (active).

For `Cc1cc(C)c(C#N)c(OCC(=O)c2ccccc2)n1`, the Potency was 5.17 µM (active).

As for `O=C(Nc1cccc2nsnc12)c1cccs1`, the Potency was 2.91 µM (active).

Regarding `COc1ccc(Cl)cc1NC(=O)c1cc(-c2ccco2)on1`, the Potency is 2.59 µM (active).

Take `CCOc1ccccc1NS(=O)(=O)c1c(C(=O)OC)sc2cccc(F)c12`: the Potency was 14.6 µM (active).

In the case of `Cc1cc(-c2sccc2C)nc(-n2cccc2)n1`, the Potency was 5.8 µM (active).

Consider `O=[N+]([O-])c1cc(Cl)cc(/C=N/Nc2nc3ccccc3s2)c1O`, for which the Potency result is “inactive”.

As to `CC(=O)c1cc2c(cc1NC(=O)CSc1nc3ccccc3o1)OCO2`, the Potency is 8.2 µM (active).

On to `S=C(NCc1ccco1)Nc1ccccn1`, for which the Potency was 9.2 µM (active).

As for `FC(F)(F)c1ccccc1Cc1c(-c2ccccc2)nc2c3ccccc3ccn12`, the Potency is 14.6 µM (active).

On to `Cc1ccc(S(=O)(=O)c2nc(S(C)(=O)=O)sc2N2CCC(C)CC2)cc1`, for which the Potency is 20.6 µM (active).

As to `CCn1c(/C=C/c2ccccc2[N+](=O)[O-])nc2ccccc2c1=O`, the Potency is 3.66 µM (active).

For the compound `Oc1ccc(Cl)cc1-c1cc(-c2ccco2)[nH]n1`, the Potency is 3.66 µM (active).

As for `O=C1Nc2ccccc2SC1=Cc1ccccc1`, the Potency was 2.91 µM (active).

Turning to `Cc1ccsc1-c1ccnc(-n2cccc2)n1`, the Potency was 11.6 µM (active).

With `CC(C)(C)SCCNC(=O)/C=C/c1cccc([N+](=O)[O-])c1`, the Potency entry was “inactive”.

Turning to `Cc1ccc2[nH]c(=O)c3cc(C(=O)N(C)Cc4ccco4)sc3c2c1`, the Potency is 11.6 µM (active).

Regarding `O=C(Nc1cc(-c2nc3cc(Cl)ccc3o2)ccc1Cl)c1ccco1`, the Potency is 1.3 µM (active).

Turning to `Brc1ccc(C2=CC(c3ccco3)n3nnnc3N2)cc1` (centres undefined), the Potency is 9.2 µM (active).

For `Cc1ccc(-c2nc(C=Nc3ccc(O)cc3)c(O)o2)cc1`, the Potency is 16.4 µM (active).

For the compound `O=[N+]([O-])c1cc(-c2nc(-c3ccccc3)no2)ccc1NCc1cccnc1`, the Potency was 2.31 µM (active).

For `C(=N/n1c2ccccc2c2ccccc21)/c1ccco1`, the Potency is 2.31 µM (active).

As for `CCOc1ncccc1-c1nc(-c2cccs2)no1`, the Potency was 18.4 µM (active).

As to `Fc1ccc2nc(Nc3nc4c(F)cc(F)cc4s3)sc2c1`, the Potency is 2.31 µM (active).

Turning to `O=C1CC(c2ccco2)CC(O)=C1C=Nc1cc(Cl)ccc1O` (centres undefined), the Potency is 4.61 µM (active).

As to `CCCc1nc([N+](=O)[O-])c(S(=O)(=O)c2ccccc2)n1CC(C)C`, the Potency was 3.26 µM (active).

For `CC(OC(=O)/C=C/c1ccc2ccccc2n1)C(=O)Nc1ccc(S(N)(=O)=O)cc1` (centres undefined), the Potency is 20.6 µM (active).

Consider `Cc1cccc(-c2nnc(-c3cccc4ccccc34)o2)c1`, for which the Potency was 5.17 µM (active).

With `O=C(Nc1ccccn1)c1csc2c1CCCC2`, the Potency is 5.8 µM (active).

As to `O=C(N/N=C/c1ccsc1)c1ccc2ccccc2n1`, the Potency is 16.4 µM (active).

For the compound `O=C(CN1C(=O)S/C(=C\c2ccccc2Cl)C1=O)NC1C=CS(=O)(=O)C1` (centres undefined), the Potency was 18.4 µM (active).

For the compound `Cc1ccc(C(=O)N/N=C/c2ccc(-c3ccc(Br)cc3[N+](=O)[O-])o2)o1`, the Potency was 5.8 µM (active).

As to `O=C(N/N=C/C=C/c1ccco1)c1cccc([N+](=O)[O-])c1`, the Potency was 0.366 µM (active).

Regarding `O=C(N/N=C/c1ccco1)Nc1ccccc1`, the Potency was 8.2 µM (active).

In the case of `CCOc1ccccc1NC(=O)C1COc2ccccc2O1` (centres undefined), the Potency was 4.61 µM (active).

Take `COc1ccc(N2CCCC2)c(NC(=O)c2ccc([N+](=O)[O-])o2)c1`: the Potency is 6.51 µM (active).

For the compound `COC(=O)c1scc(C)c1NC(=O)c1ccc(Cl)cc1`, the Potency is 3.66 µM (active).

On to `N#Cc1ccccc1N/C=C/C(=O)c1ccc(Cl)cc1`, for which the Potency is 2.31 µM (active).

For `CC1(O)c2ccccc2C(=O)N1CCc1ccccc1F` (centres undefined), the Potency is 5.8 µM (active).

As for `Cc1ccc(S(=O)(=O)CCSC(=N)N)cc1`, the Potency is 18.4 µM (active).

As for `COC(=O)c1ccc2nc(-c3ccco3)c(Cc3ccccc3)n2c1`, the Potency is 18.4 µM (active).

Regarding `COc1ccccc1-c1nnc(NC(C)=O)s1`, the Potency is 20.6 µM (active).

For `COCCNC(=O)c1ccc(-n2c(-c3ccccc3)cc3c2CCC(C)C3)cc1` (centres undefined), the Potency is 16.4 µM (active).

As to `CNc1ccc(-c2nc(-c3ccco3)no2)cc1[N+](=O)[O-]`, the Potency was 1.84 µM (active).

For `COc1ccc(Cl)cc1NC(=O)c1cc(-c2ccccc2O)n[nH]1`, the Potency is 2.91 µM (active).

For the compound `COc1ccc(Cl)cc1C(=O)O/N=C(\N)c1ccncc1`, the Potency was 6.51 µM (active).

Turning to `CC(=NNC(=O)CSc1nc2ccccc2o1)c1ccco1`, the Potency was 7.31 µM (active).

As to `Cc1ccc(NC(=O)CC2S/C(=N/N=C/c3ccco3)NC2=O)cc1Cl` (centres undefined), the Potency was 1.03 µM (active).

For the compound `COc1ccc(OC)c(/C=C2\SC(=S)N(Cc3cccnc3)C2=O)c1`, the Potency was 5.17 µM (active).

`C/C(=N\NC(=O)c1cccc(S(=O)(=O)N2CCCC2)c1)c1ccco1`: the Potency was 2.31 µM (active).

Regarding `Fc1ccc2nncc(SCc3ccccc3Cl)c2c1`, the Potency is 2.06 µM (active).

As for `Cn1c(/C(C#N)=C(\O)c2cc(Cl)sc2Cl)nc2ccccc21`, the Potency was 2.31 µM (active).

For `CCN(CC)c1ccc2c(c1)oc(=O)c1c(Cl)cc(=O)oc12`, the Potency entry is “inactive”.

`c1ccc(CSc2nccc(-c3ccco3)n2)cc1`: the Potency was 20.6 µM (active).

Turning to `Cc1c(=O)n(OCc2ccccc2)c2ccccc2[n+]1[O-]`, the Potency is 3.26 µM (active).

For the compound `CSc1nc(Oc2ccc3ccccc3c2)c2sccc2n1`, the Potency is 5.8 µM (active).

For the compound `COc1ccc(NC(=O)Nc2nnc(-c3ccccc3F)s2)cc1`, the Potency is 1.84 µM (active).

For `CC(C)N(C(=O)COC(=O)c1ccccc1C(=O)c1ccc(Cl)c([N+](=O)[O-])c1)C(C)C`, the Potency is 18.4 µM (active).

`Cc1nc2ccccc2c(=O)n1NCc1cc(Br)cs1`: the Potency is 2.59 µM (active).

As for `Cc1nn(-c2cccc(C(F)(F)F)c2)c(=O)c2ccccc12`, the Potency is 3.66 µM (active).

Consider `O=C(NN/C(=N/S(=O)(=O)c1ccc(Cl)cc1)c1ccccc1)c1cccc(Cl)c1`, for which the Potency was 9.2 µM (active).

On to `O=C(Nc1nc(=O)c2ccccc2s1)c1ccccc1`, for which the Potency is 0.731 µM (active).

Consider `C#CCSc1nc(-c2ccccc2)cc(C(F)(F)F)c1C#N`, for which the Potency is 11.6 µM (active).

For the compound `C/C(=N\NC(=S)Nc1cccc(C)c1)c1ccco1`, the Potency is 2.31 µM (active).

For `CCn1c(SCC(=O)N/N=C/C=C/c2ccco2)nc2ccccc21`, the Potency was 1.46 µM (active).

Take `O=C1c2cccc3cccc(c23)C(=O)N1Cc1ccco1`: the Potency is 5.17 µM (active).

On to `O=C1C(=Cc2ccccc2[N+](=O)[O-])Cc2ccccc21`, for which the Potency is 4.61 µM (active).

Regarding `COc1ccccc1C(=O)NCc1nc2cccnc2n1Cc1ccc(F)cc1`, the Potency is 2.91 µM (active).

Consider `N/C(=N\OC(=O)c1ccco1)c1cccc(Br)c1`, for which the Potency is 20.6 µM (active).

As for `C[n+]1c2n(c3ccccc31)N=C(c1ccccc1)CS2`, the Potency was 2.91 µM (active).

In the case of `O=[N+]([O-])c1cccc(C=NN=Cc2ccccc2O)c1`, the Potency is 8.2 µM (active).

For the compound `O=C(Nc1cccc(/C=C/c2ccccn2)c1)c1ccc(-n2cncn2)cc1`, the Potency result is “inactive”.

With `O=C(Nc1ncnc2sc3c(c12)CCCCC3)c1ccco1`, the Potency is 0.58 µM (active).

On to `CCc1nc(Nc2cccc(F)c2)c2oc3ccccc3c2n1`, for which the Potency was 2.91 µM (active).

As to `O=c1c(-c2ccco2)[n+]([O-])c2ccccc2n1OCc1ccccc1`, the Potency was 5.17 µM (active).

`Cc1nc2sc(C(=O)c3ccccc3)c(N)c2c2c1CCCC2`: the Potency is 3.66 µM (active).

For `COc1ccccc1NC(=O)/C=C\c1ccco1`, the Potency was 1.84 µM (active).

On to `Oc1ccccc1C=NN=Cc1c(O)ccc2ccccc12`, for which the Potency was 3.66 µM (active).

For the compound `Cc1[nH]c2ccccc2c1N=Nc1ccccc1C(=O)O`, the Potency was 2.59 µM (active).

For the compound `Cn1nc(C(=O)Nc2c(-c3ccccc3)nc3sccn23)c2ccccc2c1=O`, the Potency was 9.2 µM (active).

Regarding `c1ccc(-c2cc3c(ccc4nonc43)nn2)cc1`, the Potency is 7.31 µM (active).

For the compound `Cc1cccc(NC(=O)Nc2ccccc2[N+](=O)[O-])n1`, the Potency is 8.2 µM (active).

For the compound `O=C(/C(C=Nc1cccc(C(F)(F)F)c1)=C(/O)c1ccco1)C(F)(F)F`, the Potency was 11.6 µM (active).

As for `C/C(=N\NC(=S)NCC(C)(C)C)c1cc(F)cc(F)c1O`, the Potency entry is “inactive”.

As to `O=C(CSc1nccc(-c2cccs2)n1)Nc1cccc(Cl)c1`, the Potency is 2.06 µM (active).

Take `COc1ccc(Cl)cc1NC(=O)c1ccco1`: the Potency is 4.61 µM (active).

`Cc1csc2c(=O)sc(NC(=O)c3ccc(F)cc3Cl)nc12`: the Potency was 2.59 µM (active).

Regarding `O=C(N/N=C/c1ccc(Br)s1)c1cccs1`, the Potency was 2.91 µM (active).

Regarding `CC1(C)C(=O)OC(/C=C/c2cccc([N+](=O)[O-])c2)C(C)(C)C1=O` (centres undefined), the Potency is 1.03 µM (active).

In the case of `O=C(CCS(=O)(=O)c1ccccc1)Nc1nc2ccc(F)cc2s1`, the Potency is 18.4 µM (active).

Turning to `CSc1nsc(SC)c1C(=O)Nc1ccc(C)cc1`, the Potency was 16.4 µM (active).

With `CNC(=O)C1CCN(S(=O)(=O)c2c(C)noc2/C=C/c2ccccc2F)CC1`, the Potency is 9.2 µM (active).

Take `CCCn1nc([N+](=O)[O-])c(C(C#N)c2nc3ccccc3s2)c(Cl)c1=O` (centres undefined): the Potency is 2.31 µM (active).

Turning to `O=C1C(=Cc2ccco2)CCCC1=Cc1ccco1`, the Potency was 3.26 µM (active).

As for `COc1ccc(OC)c2sc(NC(=O)CCS(=O)(=O)c3ccccc3)nc12`, the Potency is 3.26 µM (active).

Take `Cc1ccc(Cc2c(-c3ccco3)nc3c(C)cc(Br)cn23)cc1`: the Potency was 20.6 µM (active).

Regarding `O=C(Nc1nc2ccc(F)cc2s1)c1ccc([N+](=O)[O-])o1`, the Potency is 3.66 µM (active).

Consider `Nc1c(C(=O)C2CC2)sc2nc(-c3cccs3)cc(C(F)(F)F)c12`, for which the Potency was 2.91 µM (active).

On to `Cc1cc(C)cc(NC(=O)/C=C/c2ccc([N+](=O)[O-])s2)c1`, for which the Potency was 2.31 µM (active).

In the case of `O=C(Nc1ccccn1)Nc1ccccc1Cl`, the Potency is 9.2 µM (active).

`CC1CN(c2sc(S(C)(=O)=O)nc2S(=O)(=O)c2ccc(Cl)cc2)CC(C)O1` (centres undefined): the Potency was 6.51 µM (active).

As to `COC(=O)C1=C(C)N(c2ccc(Br)cc2)C(=O)/C1=C\c1ccco1`, the Potency was 18.4 µM (active).

Turning to `c1ccc(-c2ccc3c(c2)NC(C2Nc4cc(-c5ccccc5)ccc4O2)O3)cc1` (centres undefined), the Potency entry was “inactive”.
